Screens: PubChem, National Center for Advancing Translational Sciences (NCATS)
In the library only some 1.1% were active in any assay of this set; here they are far more common.
Menin-MLL FL inh: inhibitors of human menin-MLL interaction, wild-type MLL peptide; Fluorescence polarization, fluorescein-MLL peptide displacement from menin; FP activity change, % at 61.4 µM; 290,000 tested, under 10 active; active means well fitted curve in the direction sought with a large enough effect in the polarisation, not every such curve was filed as active; inconclusive means small, poorly fitted or top-dose-only effect, or effect the other way, or a change in a side signal; inactive means no such curve, though single readings can be large or run the other way; the % refers to the polarisation; further: % of control where 0% means no effect
MLL CXXC-DNA inh: MLL CXXC-DNA interaction inhibition. Q03164. MLL-CXXC / FITC-HOXA9 DNA fluorescence polarization. Potency, µM (highest dose often 115 µM), without a hit: top-dose activity change, negative = inhibition, most hits filed as inhibitors. 0.037% of 290,000 active. AID 2662; active means well fitted inhibition curve with a large enough effect in the polarisation, with a control signal flat, not every such curve was filed as active; inconclusive means small, poorly fitted or top-dose-only effect, or effect the other way, or a change in a side signal; inactive means no such curve, though single readings can be large or run the other way; the % refers to the polarisation; further: potency means the concentration at half of the fitted maximal effect
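Fluorescence polarization: 7 uM MLL-CXXC (stock) preincubated 5 min with compounds, then 50 nM fluorescein-HOX-A9 DNA (stock) added; 30 min ambient. Buffer 50 mM Tris-HCl pH 7.5, 50 mM NaCl, 1 mM DTT, 0.05% BSA.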
KCNH2 3.1 inh: KCNH2 3.1 (human) potassium channel inhibition; U2OS KCNH2 3.1, thallium flux FluxOr; stronger effect = lower value; activity change, % (tested at about 1.8 µM); 0.95% of 340,000 active; AID 720553;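 active means maximum activity change below -70%; inconclusive means maximum activity change from -70% to -50%; inactive means maximum activity change above -50%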;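 further: thallium influx rate constant from kinetic fluorescence after stimulation buffer; on the % scale 0 is the no-effect control and ±100 the full control effect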
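Steps: virus added to U2OS suspension (4 h, RT, dark); medium with 10% FBS added, cells plated, 37 C overnight; FluxOr/Red40 loading buffer 45 min RT; stimulation buffer, 2 min kinetic read; rate constant normalized.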
Menin MLL FP TR: displaces Texas Red mutant MLL peptide from human menin; AID 1768; O00255; Menin + Texas Red MLL mutant peptide, fluorescence polarization; Potency, µM (highest dose often 61.6 µM), inactives show at the top dose FP activity change, negative = inhibition, hits mostly inhibitors; 0.23% of 270,000 active; active means well fitted inhibition curve with a large enough effect in the polarisation, with a control signal flat, not every such curve was filed as active; inconclusive means small, poorly fitted or top-dose-only effect, or effect the other way, or a change in a side signal; inactive means no such curve, though single readings can be large or run the other way; the % refers to the polarisation; further: potency means the concentration at half of the fitted maximal effect; % of control where 0% means no effect
hERG WT inh: KCNH2 (human, wildtype) channel inhibition. Q12809. U2OS, BacMam KCNH2, thallium flux FluxOr; stronger effect = lower value. activity change, % at 1.84 µM. 0.37% of 340,000 active;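 active means maximum activity change below -70%; inconclusive means maximum activity change between -70% and -50%; inactive means maximum activity change above -50%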; further: on the % scale 0 is the no-effect control and ±100 the full control effect
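U2OS cells were transduced with wild-type KCNH2 virus (2.03 x 10^8 / mL) for 4 h at room temperature, then cultured overnight at 37 C. Thallium flux was read with FluxOr dye. Rate constants were normalized to DMSO controls.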
Starred values were filed as active, the others as inactive.

`COc1ccc(-c2cc(C(=O)Nc3cc(Cl)ccc3OC)no2)cc1` gave Menin-MLL FL inh -0.6, MLL CXXC-DNA inh 9.3%, KCNH2 3.1 inh -8.8, Menin MLL FP TR inconclusive and hERG WT inh -8.6.
`O=C(COC(=O)c1cccc(Br)c1)NCC1CCCO1` (stereo not drawn) gave KCNH2 3.1 inh -1.0 and hERG WT inh 0.2.
Cc1cccc(NC(=O)Cn2cnc3c(cnn3-c3ccc(F)cc3)c2=O)c1C was read as Menin-MLL FL inh 2.7, MLL CXXC-DNA inh 30.6%, KCNH2 3.1 inh 8.7, Menin MLL FP TR inconclusive and hERG WT inh 1.0.
For COc1ccccc1NCCC(=O)OCC(=O)Nc1ccccc1Cl the results were KCNH2 3.1 inh -209.5* and hERG WT inh -106.4*.
`CN(C)CCCCCCN(C)C` gave Menin-MLL FL inh -5.8, MLL CXXC-DNA inh -3.9% and Menin MLL FP TR -1.7%.
For CCCCCC1CC(CC(=O)Nc2ccc([N+](=O)[O-])cc2)OC1=O (stereo not drawn) the results were Menin-MLL FL inh 1.8, MLL CXXC-DNA inh -6.8%, KCNH2 3.1 inh -4.4 and hERG WT inh 1.4.
For O=C(c1cc2ccccc2oc1=O)N1CCN(c2ccc(N3CCOCC3)nn2)CC1 the results were Menin-MLL FL inh 0.3, MLL CXXC-DNA inh 0.5%, KCNH2 3.1 inh -88.3*, Menin MLL FP TR 0.6% and hERG WT inh -9.6.
For O=C(NCCN1CCOCC1)C(=O)NCC1OCCCN1S(=O)(=O)c1cc(F)ccc1F (stereo not drawn) the results were MLL CXXC-DNA inh -1.7%, KCNH2 3.1 inh -9.0 and hERG WT inh -0.5.
`O=C(Nc1ccc(S(=O)(=O)N2CCCC2)cc1)C1CCN(S(=O)(=O)c2ccc(F)cc2)CC1` gave KCNH2 3.1 inh -105.5* and hERG WT inh -2.0.
CC(Nc1nc(-c2ccc(F)cc2)cs1)c1nc2cc(C(F)(F)F)ccc2n1CCCO (stereo not drawn) was read as KCNH2 3.1 inh -11.6 and hERG WT inh -15.9.
`Cc1c(OC(C)C(=O)NCc2ccncc2)ccc2c3c(c(=O)oc12)CCCC3` (stereo not drawn) gave MLL CXXC-DNA inh 56.1%, KCNH2 3.1 inh -77.8* and hERG WT inh -9.9.
`Cc1ccc(Nc2nc(N)nc(CN3CCN(Cc4ccc5c(c4)OCO5)CC3)n2)cc1` gave Menin-MLL FL inh 1.3, MLL CXXC-DNA inh 1.5%, KCNH2 3.1 inh -80.4*, Menin MLL FP TR -1.8% and hERG WT inh -44.5.
COC(=O)C(NC(=O)c1ccc(F)cc1)(Nc1ncc(S(=O)(=O)c2ccc([N+](=O)[O-])cc2)s1)C(F)(F)F (stereo not drawn) was read as Menin-MLL FL inh 1.8, MLL CXXC-DNA inh -1.3%, KCNH2 3.1 inh -80.0*, Menin MLL FP TR inconclusive and hERG WT inh -74.8*.
For Cc1ccc(S(=O)(=O)N2CCCCC2CCNC(=O)C(=O)NCc2ccccc2)cc1 (stereo not drawn) the results were KCNH2 3.1 inh 12.6 and hERG WT inh -1.0.
`O=C(NCc1ccccc1)c1ccccc1NC(=O)C1CCCCC1` gave MLL CXXC-DNA inh -1.7%, KCNH2 3.1 inh -7.9 and hERG WT inh 0.7.
Screening O=C(NCCCO)c1ccc2nc(-c3ccco3)c(-c3ccco3)nc2c1 returned Menin-MLL FL inh -17.4, MLL CXXC-DNA inh -28.4%, KCNH2 3.1 inh -2.1, Menin MLL FP TR inconclusive and hERG WT inh 3.6.
`Ic1ccc(N2CCN(Cc3c[nH]c4ncccc34)CC2)cc1` gave Menin-MLL FL inh 2.7, MLL CXXC-DNA inh 36.0%, KCNH2 3.1 inh -79.3*, Menin MLL FP TR -13.8% and hERG WT inh -19.4.
COc1ccc(C[C@H]2CN3C(=NC[C@@H]3Cc3ccc(O)cc3)N2CCNC(=O)c2ccc(C)c(Br)c2)cc1 was read as Menin-MLL FL inh 0.7, MLL CXXC-DNA inh inconclusive, KCNH2 3.1 inh -0.3, Menin MLL FP TR inconclusive and hERG WT inh -81.4*.
COc1cc(/C=N/NC(=O)c2cccnc2)ccc1OCC(=O)Nc1ccccc1Cl was read as Menin-MLL FL inh -2.1, MLL CXXC-DNA inh 14.5%, KCNH2 3.1 inh -97.3*, Menin MLL FP TR 7.0% and hERG WT inh 0.4.
`Cc1ccc(CNC(=O)C2CCC(=O)N(Cc3ccccc3F)C2)s1` (stereo not drawn) gave Menin-MLL FL inh -0.6, MLL CXXC-DNA inh 6.0%, KCNH2 3.1 inh 15.5, Menin MLL FP TR -11.7% and hERG WT inh 4.2.
